The values that follow come from PubChem BioAssay (NCATS).

Activity calls are given as the source filed them. The call rests on the fitted dose curve; in most records, active means well fitted curve in the direction sought with a large enough effect; inconclusive means small, poorly fitted or top-dose-only effect, or another doubt; inactive means no such curve, though single readings can be large or run the other way.

The nature of the assay: qHTS for compounds that reverse cellular toxicity of Amyloid beta (A-beta) peptide in yeast: LOPAC Validation Assay (AID 720559). The conditions noted are these: yeast expressing A-beta; series mostly up to 46.1 µM. The source says: The A-beta peptide is produced by the processing of the amyloid precursor protein (APP) by two proteases, beta and gamma secretases. […] A-beta42 is regarded as the most amyloidogenic form due to its hydrophobicity; however, precisely how A-beta42 induces neurotoxicity is unclear. To understand further this biology and its potential therapeutic implications for human neurodegenerative disease, a quantitative high-throughput screen for compounds that reverse the cellular toxicity of the A-beta peptide was developed.
A yeast based screen was used because it recapitulates the salient feature of protein mis-folding disorder accurately. This cell-based phenotypic screen provides a significant, unbiased advantage by letting the compounds and models inform us which proteins or pathways are most relevant. The ideal chemical candidates would therefore have activity in both our primary yeast and secondary neuronal toxicity assays, as well as in mouse models. They will be valuable tools for dissecting diverse protein homeostasis pathologies and could potentially become the focus for future pre-clinical development. For this […] assay, inhibition of A-beta rescues the toxic effect in the yeast cell, resulting in increase of signals.
NIH Chemical Genomics Center [NCGC]
NIH Molecular Libraries Probe Centers Network [MLPCN]
Assay Submitter (PI): Susan Lindquist, Whitehead Institute, Massachusetts Institute of Technology
[1] Vassar R,et al (1999). Beta-secretase cleavage of Alzheimer's amyloid precursor protein by the transmembrane aspartic protease BACE. Science. 286: 735-741.
[2] Yan R, et al (1999). Membrane-anchored aspartyl protease with Alzheimer's disease beta-secretase activity. Nature.
Two and a half microliter / well of yeast growth medium were dispensed in a 1536 assay plate. Compounds were pinned using the Kalypsys robotic system followed by addition of 2.5 uL / well yeast solution. The assay plates were incubated at 30 C. After 48 hr, the absorbance signal at 600 nm was obtained using the PerkinElmer ViewLux plate reader to assess yeast growth. The data was normalized to the positive control of an equimolar mixture of ferric chloride (FeCl3) and clioquinol and to the negative control DMSO.
(Quantitative high-throughput screening tests each substance at several concentrations.)
On to `COc1ccccc1N1CCNCC1`, for which the compound was classed as inactive. The same measure for `CN1C[C@H](CNC(=O)OCc2ccccc2)C[C@@H]2c3cccc4c3c(cn4C)C[C@H]21`: “inactive”; for `CC(=O)[C@H]1CC[C@H]2[C@@H]3CC[C@H]4C[C@](C)(O)CC[C@]4(C)[C@H]3CC[C@]12C`: “inactive”; for `NCC1(CC(=O)O)CCCCC1`: “inactive”. Next, `c1ccc2c(c1)OCC(C1=NCCN1)O2` (stereo unspecified): “inactive”; `CC(CCc1ccccc1)NC(C)C(O)c1ccc(O)cc1` (stereo unspecified): “inactive”. The same measure for `O=C1NCN(c2ccccc2)C12CCN(CC1COc3ccccc3O1)CC2` (stereo unspecified): “inactive”.

For the compound `CC(O)(CS(=O)(=O)c1ccc(F)cc1)C(=O)Nc1ccc(C#N)c(C(F)(F)F)c1` (stereo unspecified), the call was inactive.

Regarding `CCC1(C2=NCCN2)Cc2ccccc2O1` (stereo unspecified), the result was inactive. On to `Cc1cccc(C)c1NC(=O)CN1CCCC1=O`, for which the outcome was inactive. The same measure for `C=C(C)[C@H]1Cc2c(ccc3c2O[C@@H]2COc4cc(OC)c(OC)cc4[C@@H]2C3=O)O1`: “inactive”.

Take `Nc1ccncc1`: the outcome was inactive. In the case of `C[C@]12CCC(=O)C(O)=C1CC[C@@H]1[C@@H]2CC[C@]2(C)C(=O)CC[C@@H]12`, the compound was classed as inactive. Next, `CNCC(O)c1ccc(O)cc1` (stereo unspecified): “inactive”; `N#CC(C#N)=Cc1ccc(O)c(O)c1`: “inactive”. The same measure for `Cc1ccc(S(=O)(=O)N[C@@H](CCCCN)C(=O)CCl)cc1`: “inactive”; for `Cc1c(OCC(F)(F)F)ccnc1CS(=O)c1nc2ccccc2[nH]1` (stereo unspecified): “inactive”. The same measure for `CC(C)=CCOc1c2occc2cc2ccc(=O)oc12`: “inactive”. As to `CCCN1CCC[C@@H]2Cc3[nH]ncc3C[C@H]21`, the call was inactive. The same measure for `COC[C@H]1OC(=O)c2coc3c2[C@@]1(C)C1=C(C3=O)C2CCC(=O)[C@@]2(C)C[C@H]1OC(C)=O` (stereo partly specified): “inactive”; for `CC(=O)[C@H]1CC[C@H]2[C@@H]3CC[C@H]4C[C@H](O)CC[C@]4(C)[C@H]3C(=O)C[C@]12C`: “inactive”.

Consider `CC[C@@H](CO)NC(=O)[C@@H]1C=C2c3cccc4[nH]cc(c34)C[C@H]2N(C)C1`, for which the compound was classed as inactive.

For `Fc1ccc(C(OCCN2CCN(CCCc3ccccc3)CC2)c2ccc(F)cc2)cc1`, the compound was called inactive.

Take `NCC(O)c1ccc(O)cc1` (stereo unspecified): the compound was called inactive. As for `CC[C@@H](CO)NC(=O)[C@@H]1C=C2c3cccc4c3c(cn4C)C[C@H]2N(C)C1`, the compound was called inactive. The same measure for `c1ccc(C2CC2)c(OCC2=NCCN2)c1`: “inactive”; for `CCCN1CCC[C@@H]2Cc3nc(N)ncc3C[C@H]21`: “inactive”. The same measure for `Cc1cccc(C)c1NC1=NCCCS1`: “inactive”; for `C[C@@H]1O[C@@H](O[C@H]2C[C@@H](O)[C@]3(CO)[C@H]4[C@H](O)C[C@]5(C)[C@@H](C6=CC(=O)OC6)CC[C@]5(O)[C@@H]4CC[C@]3(O)C2)[C@H](O)[C@H](O)[C@H]1O`: “inactive”; for `O=c1[nH]c2ccccc2n1CCCN1CCC(n2c(=O)[nH]c3cc(Cl)ccc32)CC1`: “inactive”.

As for `CCCC(C)(COC(N)=O)COC(=O)NC(C)C` (stereo unspecified), the compound was classed as inactive. Next, `NCC(CC(=O)O)c1ccc(Cl)cc1` (stereo unspecified): “inactive”.

As for `O=c1[nH]cc(F)c(=O)[nH]1`, the compound was classed as inactive. The same measure for `Cc1ncc(CNC(=O)N(CCCl)N=O)c(N)n1`: “inactive”; for `COc1ccc(C(CN(C)C)C2(O)CCCCC2)cc1` (stereo unspecified): “inactive”; for `NN=C(N)N`: “inactive”.
